This is an account of results in PubChem BioAssay (NCATS).

Inconclusive results are not listed. Calls of active or inactive are those of the source. The call rests on the fitted dose curve; in most records, active means well fitted activation curve with a large enough effect; inconclusive means small, poorly fitted or top-dose-only effect; inactive means flat fitted curve, though single readings scatter.

The assay in a line: Cellular Toxicity (caspase-3) Hek293 (AID 664).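 Further: cells exposed to compound for 16 h at 37 °C before readout.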 Conditions: HEK293 caspase-3 activation, DMSO = 0%, 100 µM tamoxifen = 100%; series mostly up to 92.2 µM. The source says: NIH Chemical Genomics Center [NCGC]
NIH Molecular Libraries Screening Centers Network [MLSCN]
National Institutes of Environmental Health Sciences [NIEHS]
National Toxicology Program [NTP]
We have developed a 1536-well cell-based assay for quantitative high throughput screening (qHTS) against a number of cell lines to determine in vitro caspase 3/7 of small molecules. This particular assay uses the Hek 293 cell line which is derived from human embryonic kidney cells.
NCGC Assay Protocol Summary:
The Caspase-Glo 3/7 assay (Promega) is a homogeneous method to measure caspase-3 and caspase-7 activities in cultured cells. The quantitation of caspase 3/7 activity is based on the cleavage of a peptide-aminoluciferin substrate. After caspase cleaves the substrate the free aminoluciferin is liberated and serves as the substrate of luciferase, which generates the light. The luminescent signal is proportional to amount of caspase 3/7 activity present.
Using the Caspase-Glo 3/7 assay, the amount of caspase 3/7 activity was measured in the Hek 293 cell line with complete culture medium following compound treatment for 16 hours. The assay was performed in opaque white 1536-well plates. In the screen, tamoxifen and doxorubicin were used as positive controls. Library compounds were measured for their ability to cause the activation of caspase 3/7 in the cell line, as reflected by an increase in luminescence signal, in a concentration-dependent manner. Data were normalized to the controls for basal activity (DMSO only) and 100% stimulation (100 uM tamoxifen). AC50 values were determined from concentration-response data modeled with the standard Hill equation.
qHTS protocol for caspase 3/7 assay in Hek 293 cells
[Step] [Parameter] [Value] [Description]
2. Time; 5 hr; 37 °C incubation
4. Controls; 23 nL; Tamoxifen 0.23 uM to 100 uM & Doxorubicin 7.0 pM to 100 uM
5. Time; 16 hr; 37 °C incubation
6. Reagent; 5 uL; Caspase-Glo 3/7 reagent
7. Time; 20 min; Room Temperature
8. Detection; Luminescence; Viewlux plate reader
Keywords: caspase 3/7, apoptosis, Hek 293 cell line, luminescence, NTPHTS, NTPHTS_NCGC, NIEHS, EPA, DSSTox, MLSMR, MLSCN, NIH Roadmap, qHTS, NCGC
Regarding `COC(C)(C)CCCC(C)C/C=C/C(C)=C/C(=O)OC(C)C` (stereo unspecified), the result was inactive.
In the case of `CCCCC(CC)COC(=O)c1ccccc1C(=O)OCC(CC)CCCC` (stereo unspecified) it was “inactive”; in that of `Nc1ccc(Cl)cc1`, “inactive”.
With `C=CC(=O)NCNC(=O)C=C`, the outcome was inactive.
In the case of `Cc1cc(O)ccc1Cl`, the outcome was inactive.
`O=C(O)C(Cl)Cl`: the compound was classed as inactive.
For the compound `O=[N+]([O-])c1c(Cl)c(Cl)cc(Cl)c1Cl`, the call was inactive.
Turning to `CN(C)NC(=O)CCC(=O)O`, the result was inactive.
As for `c1cc2ccc3cccc4ccc(c1)c2c34`, the outcome was inactive.
For the compound `CCCCCCCCc1ccc(O)cc1`, the result was inactive.
For `O=C(O)COc1ccccc1` the value was “inactive”; for `O=[N+]([O-])c1c2ccccc2cc2ccccc12`, “inactive”; for `O=S(=O)(c1ccc(Cl)cc1)c1ccc(Cl)cc1`, “inactive”.
In the case of `CC(=O)[O][Hg][c]1ccccc1` it was “inactive”.
Regarding `C1CCC(NC2CCCCC2)CC1`, the result was inactive.
As to `COc1ccc(C(c2ccc(OC)cc2)C(Cl)(Cl)Cl)cc1`, the call was inactive.
`Nc1ccc(Sc2ccc(N)cc2)cc1`: the compound was classed as inactive.
For the compound `CCCCOC(=O)c1ccccc1C(=O)OCc1ccccc1`, the outcome was inactive.
With `OCCCBr`, the compound was classed as inactive.
Regarding `CN(C)[C@@H]1C(=O)C(C(N)=O)=C(O)[C@@]2(O)C(=O)C3=C(O)c4c(O)cccc4[C@@](C)(O)[C@H]3[C@H](O)[C@@H]12`, the outcome was inactive.
As to `O=[N+]([O-])c1cc([N+](=O)[O-])c2ccccc2c1`, the compound was classed as inactive.
For the compound `CC(C)(O)C(=O)Nc1ccc([N+](=O)[O-])c(C(F)(F)F)c1`, the compound was called inactive.
With `CCOP(=O)(NC(C)C)Oc1ccc(SC)c(C)c1` (stereo unspecified), the call was inactive.
With `CCOCCOC(C)=O`, the compound was called inactive.
For the compound `Nc1ccc(Cl)cc1N`, the compound was called inactive.
In the case of `Nc1ccc([N+](=O)[O-])cc1`, the result was inactive.
